# Results filed as inconclusive are left out. The source made the active and inactive calls. How the source made its calls: active means hit-call score of the fitted dose curve at least 0.9, where 1 is the maximum; inconclusive means response in the unintended direction; inactive means score below 0.9.
# Key:
# [1] = target: sheep Cyclooxygenase-2 (Cox2), PTGS2 (gene 443460) (UniProt P79208); test: NVS_ENZ_oCOX2: NovaScreen (NVS) Enzymatic Assay for sheep Cyclooxygenase-2 (Cox2) (AID 2283231)
# Outline: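 Colorimetric absorbance read-out of COX activity, taken 0.66 hour post-dosing, using native protein from sheep placenta. Single-concentration duplicate screen (25 uM), then singleton concentration-response up to 50 uM for actives.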
# [2] = target: rat Acetylcholinesterase (AChE), Ache (gene 83817) (UniProt P37136); test: NVS_ENZ_rAChE: NovaScreen (NVS) Enzymatic Assay for rat Acetylcholinesterase (AChE) (AID 2283233)
# Outline: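 Rat brain membrane acetylcholinesterase activity measured colorimetrically 0.33 h after compound addition, loss of signal relative to DMSO. Primary screen in duplicate at 25 uM; actives re-run as concentration-response with 50 uM top concentration.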
# [3] = target: rat Constitutive Nitric Oxide Synthase (CNOS), Nos1 (gene 24598) (UniProt P29476); test: NVS_ENZ_rCNOS: NovaScreen (NVS) Enzymatic Assay for rat Constitutive Nitric Oxide Synthase (CNOS) (AID 2283236)
# Outline: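 Enzyme activity in rat brain membrane preparation, read 1 h after dosing by filter-based radiometric scintillation counting. Primary screen in duplicate at 25 uM; actives (e.g., ≥30% inhibition) then run in concentration-response up to 50 uM.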
# [4] = target: rat Monoamine Oxidase, MAO-B, Central (MAOBC), Maob (gene 25750) (UniProt P19643); test: NVS_ENZ_rMAOBC: NovaScreen (NVS) Enzymatic Assay for rat Monoamine Oxidase, MAO-B, Central (MAOBC) (AID 2283238)
# Outline: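 MAO-B activity in rat brain tissue preparation, cell-free, measured radiometrically by scintillation counting 1.17 h after dosing. Screened in duplicate at 25 uM; actives then in concentration-response up to 50 uM. Loss of signal versus DMSO scored.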
# [5] = target: bovine Dopamine Receptor (DR), Non-selective Binding, DRD1 (gene 281125) (UniProt Q95136); test: NVS_GPCR_bDR_NonSelective: NovaScreen (NVS) G Protein-Coupled Receptor Assay for bovine Dopamine Receptor (DR), Non-selective Binding (AID 2283241)
# Outline: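 Bovine striatal membranes; radioligand displacement read by filtration and scintillation counting 1 h after dosing, loss of signal vs DMSO. Screened in duplicate at 25 uM, then concentration-response for hits.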
# [6] = target: rat Monoamine Oxidase, MAO-B, Peripheral (MAOBP), Maob (gene 25750) (UniProt P19643); test: NVS_ENZ_rMAOBP: NovaScreen (NVS) Enzymatic Assay for rat Monoamine Oxidase, MAO-B, Peripheral (MAOBP) (AID 2283242)
# [7] = system: bovine Histamine 1 Receptor (H1), gene 281231; test: NVS_GPCR_bH1: NovaScreen (NVS) G Protein-Coupled Receptor Assay for bovine Histamine 1 Receptor (H1) (AID 2283246)
# Outline: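 Radioligand displacement on bovine cerebellar membranes, 1 h after dosing, filter-based scintillation read-out; loss of signal vs DMSO. Duplicate single-concentration screen at 25 uM, then concentration-response up to 50 uM for hits.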
# [8] = target: human Serotonin, 5-Hydroxytryptamine Receptor 2A (5HT2A), HTR2A (gene 3356) (UniProt P28223); test: NVS_GPCR_h5HT2A: NovaScreen (NVS) G Protein-Coupled Receptor Assay for human Serotonin, 5-Hydroxytryptamine Receptor 2A (5HT2A) (AID 2283249)
# Outline: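 Human cortex membranes, cell-free radioligand binding; filter-based scintillation read 1.5 h after dosing. Duplicate screen at 25 uM first; displacement of specific binding (loss of signal) versus DMSO.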
# [9] = system: guinea pig Muscarinic, Peripheral (Mperiperal) Receptor, Non-selective Binding, gene 100379235; test: NVS_GPCR_gMPeripheral_NonSelective: NovaScreen (NVS) G Protein-Coupled Receptor Assay for guinea pig Muscarinic, Peripheral (Mperiperal) Receptor, Non-selective Binding (AID 2283250)
# Outline: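 Guinea pig bladder membranes, radioligand binding read 1 h after dosing by filter scintillation counting; loss of signal vs DMSO. Primary duplicate screen at 25 uM, then concentration-response up to 50 uM.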
# [10] = target: human Serotonin, 5-Hydroxytryptamine Receptor 5A (5HT5A), HTR5A (gene 3361) (UniProt P47898); test: NVS_GPCR_h5HT5A: NovaScreen (NVS) G Protein-Coupled Receptor Assay for human Serotonin, 5-Hydroxytryptamine Receptor 5A (5HT5A) (AID 2283251)
# Outline: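 Cell-free radioligand displacement binding on HEK293-derived membrane protein, 1 h incubation, filter-based scintillation counting. Primary screen in duplicate at 25 uM, actives followed in concentration series; loss of signal fitted versus DMSO.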
# [11] = target: human Vascular Endothelial Growth Factor Receptor 2 (VEGFR2), KDR (gene 3791) (UniProt P35968); test: NVS_ENZ_hVEGFR2: NovaScreen (NVS) Enzymatic Assay for human Vascular Endothelial Growth Factor Receptor 2 (VEGFR2) (AID 2283230)
# Outline: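 Cell-free recombinant VEGFR2 kinase, fluorescent substrate with electrophoretic mobility-shift separation; read 1 h after dosing. Screened at 25 uM in duplicate, hits to concentration-response up to 50 uM; loss-of-signal versus DMSO.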
# [12] = target: rat Adenylate Cyclase, Forskolin Stimulated, Adcy5 (gene 64532) (UniProt Q04400); test: NVS_ENZ_rACFSKBinding: NovaScreen (NVS) Enzymatic Assay for rat Adenylate Cyclase, Forskolin Stimulated (AID 2283232)
# Outline: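 Rat forebrain membrane preparation, cell-free, read 1 h after dosing by filter-based scintillation counting. Primary screen in duplicate at 25 uM; actives (e.g. ≥30% inhibition) rerun in concentration-response up to 50 uM; fit versus DMSO.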
# [13] = target: Adenosine receptor A1 (Bos taurus) (UniProt P28190); test: NVS_GPCR_bAdoR_NonSelective: NovaScreen (NVS) G Protein-Coupled Receptor Assay for bovine Adenosine Receptor (AdoR), Non-selective Binding (AID 2283244)
# Outline: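 Bovine striatal membranes, radioligand displacement binding, 1 h after dosing, filter-based scintillation counting. Screened in duplicate at 25 uM, then concentration-response up to 50 uM; loss of specific binding relative to DMSO.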
# [14] = system: rat Monoamine Oxidase, MAO-A, Peripheral (MAOAP), gene 29253; test: NVS_ENZ_rMAOAP: NovaScreen (NVS) Enzymatic Assay for rat Monoamine Oxidase, MAO-A, Peripheral (MAOAP) (AID 2283237)
# Outline: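 Rat liver mitochondrial membranes served as the MAO-A source, with enzyme activity measured by radiometric scintillation counting 1.17 hours after dosing. Loss of signal was fitted against DMSO; primary screen used 25 uM in duplicate, follow-up used concentration series.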
# [15] = system: rat Monoamine Oxidase, MAO-A, Central (MAOAC), gene 29253; test: NVS_ENZ_rMAOAC: NovaScreen (NVS) Enzymatic Assay for rat Monoamine Oxidase, MAO-A, Central (MAOAC) (AID 2283243);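 further: potency refers to inhibition seen as signal drop below DMSO baseline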
# Outline: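 Rat brain tissue extract served as the cell-free enzyme source; activity was measured by radiometric scintillation counting 1.5 hours after compound addition. Loss of signal relative to DMSO baseline indicated inhibition; primary screen at 25 uM in duplicate.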
# [16] = NVS_GPCR_bNPY_NonSelective: NovaScreen (NVS) G Protein-Coupled Receptor Assay for bovine Neuropeptide Y (NPY) Receptor, Non-selective Binding (AID 2283245)
# Outline: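 Bovine hippocampal membranes incubated 1 hour with radioligand and test chemical. Bound ligand measured by filter-based scintillation counting. Single-concentration screen at 25 uM in duplicate, then concentration-response up to 50 uM.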
# [17] = target: rat Catechol-O-Methyl Transferase (COMT), Comt (gene 24267) (UniProt P22734); test: NVS_ENZ_rCOMT: NovaScreen (NVS) Enzymatic Assay for rat Catechol-O-Methyl Transferase (COMT) (AID 2283235)
# Outline: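 Cell-free enzyme activity with protein extracted from rat dorsal striatum, measured by HPLC with absorbance detection. Compounds screened at 25 uM in duplicate; actives then run in concentration-response up to 50 uM, loss of signal versus DMSO.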
# Chain of rat Acetylcholinesterase (AChE), Ache (gene 83817) (P37136 whole entry, looked up): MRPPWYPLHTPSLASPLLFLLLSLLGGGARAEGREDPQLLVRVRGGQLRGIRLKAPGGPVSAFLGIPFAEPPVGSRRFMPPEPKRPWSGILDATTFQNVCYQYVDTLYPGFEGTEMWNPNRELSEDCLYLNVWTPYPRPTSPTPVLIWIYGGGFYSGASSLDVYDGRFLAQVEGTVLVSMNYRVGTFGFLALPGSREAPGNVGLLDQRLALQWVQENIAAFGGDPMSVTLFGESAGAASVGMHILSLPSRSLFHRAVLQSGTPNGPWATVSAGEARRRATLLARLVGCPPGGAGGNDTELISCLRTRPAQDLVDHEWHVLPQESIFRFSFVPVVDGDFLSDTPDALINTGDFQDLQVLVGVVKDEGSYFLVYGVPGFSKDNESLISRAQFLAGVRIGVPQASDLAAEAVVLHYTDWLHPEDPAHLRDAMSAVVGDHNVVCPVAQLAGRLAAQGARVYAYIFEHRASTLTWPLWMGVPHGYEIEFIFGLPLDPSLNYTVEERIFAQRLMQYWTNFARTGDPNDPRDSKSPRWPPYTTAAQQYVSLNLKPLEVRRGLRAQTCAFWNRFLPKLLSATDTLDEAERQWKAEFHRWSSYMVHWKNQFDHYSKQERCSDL
# Chain of rat Adenylate Cyclase, Forskolin Stimulated, Adcy5 (gene 64532) (Q04400 whole entry, looked up): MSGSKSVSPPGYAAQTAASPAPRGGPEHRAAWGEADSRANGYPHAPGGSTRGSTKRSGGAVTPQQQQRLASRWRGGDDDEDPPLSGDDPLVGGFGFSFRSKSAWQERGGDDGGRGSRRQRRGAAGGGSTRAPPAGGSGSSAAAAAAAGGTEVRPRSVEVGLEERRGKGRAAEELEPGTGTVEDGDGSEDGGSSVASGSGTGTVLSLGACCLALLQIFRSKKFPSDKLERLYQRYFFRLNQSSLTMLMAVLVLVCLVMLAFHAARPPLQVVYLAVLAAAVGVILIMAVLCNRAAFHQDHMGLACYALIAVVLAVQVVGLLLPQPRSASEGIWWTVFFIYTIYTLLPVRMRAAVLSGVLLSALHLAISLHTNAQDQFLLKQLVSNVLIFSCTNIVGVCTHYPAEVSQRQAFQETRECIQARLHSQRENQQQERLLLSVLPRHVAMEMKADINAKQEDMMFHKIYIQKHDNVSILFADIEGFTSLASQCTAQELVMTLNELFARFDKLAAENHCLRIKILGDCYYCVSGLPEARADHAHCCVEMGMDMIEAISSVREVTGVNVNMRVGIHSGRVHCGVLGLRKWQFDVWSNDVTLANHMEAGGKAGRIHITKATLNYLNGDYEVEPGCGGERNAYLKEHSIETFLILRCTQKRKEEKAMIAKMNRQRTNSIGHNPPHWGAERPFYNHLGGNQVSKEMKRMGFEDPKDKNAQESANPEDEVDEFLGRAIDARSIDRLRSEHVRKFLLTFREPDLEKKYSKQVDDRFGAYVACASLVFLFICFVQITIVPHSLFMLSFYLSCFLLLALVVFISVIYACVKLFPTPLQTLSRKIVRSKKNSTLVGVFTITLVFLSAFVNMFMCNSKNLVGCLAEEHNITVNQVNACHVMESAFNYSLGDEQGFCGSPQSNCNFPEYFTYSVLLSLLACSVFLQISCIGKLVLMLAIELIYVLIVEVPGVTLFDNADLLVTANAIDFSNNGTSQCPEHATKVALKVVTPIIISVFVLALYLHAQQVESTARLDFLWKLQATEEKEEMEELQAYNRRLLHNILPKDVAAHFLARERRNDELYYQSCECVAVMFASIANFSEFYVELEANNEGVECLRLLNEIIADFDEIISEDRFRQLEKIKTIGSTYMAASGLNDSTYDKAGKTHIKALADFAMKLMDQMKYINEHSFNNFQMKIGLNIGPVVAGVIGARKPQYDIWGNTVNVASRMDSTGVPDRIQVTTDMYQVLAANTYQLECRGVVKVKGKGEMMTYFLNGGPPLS
# Chain of rat Monoamine Oxidase, MAO-B, Central (MAOBC), Maob (gene 25750) (P19643 whole entry, looked up): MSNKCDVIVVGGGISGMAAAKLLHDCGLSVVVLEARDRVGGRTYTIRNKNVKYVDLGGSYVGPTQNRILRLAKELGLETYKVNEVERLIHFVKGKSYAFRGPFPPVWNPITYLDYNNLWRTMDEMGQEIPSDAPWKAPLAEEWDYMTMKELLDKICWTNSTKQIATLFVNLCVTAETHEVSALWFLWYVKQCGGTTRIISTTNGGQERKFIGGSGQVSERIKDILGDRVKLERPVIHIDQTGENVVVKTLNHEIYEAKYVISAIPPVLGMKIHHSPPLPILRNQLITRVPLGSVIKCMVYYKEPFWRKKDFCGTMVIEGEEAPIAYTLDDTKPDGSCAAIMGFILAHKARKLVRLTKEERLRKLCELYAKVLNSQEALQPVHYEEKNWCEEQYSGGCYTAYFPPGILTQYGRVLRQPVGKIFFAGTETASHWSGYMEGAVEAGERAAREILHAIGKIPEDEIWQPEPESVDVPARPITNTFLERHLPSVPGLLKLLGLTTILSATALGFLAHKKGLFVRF
# Chain of rat Monoamine Oxidase, MAO-B, Peripheral (MAOBP), Maob (gene 25750) (P19643 whole entry, looked up): as above
# Chain of human Serotonin, 5-Hydroxytryptamine Receptor 2A (5HT2A), HTR2A (gene 3356) (P28223 whole entry, looked up): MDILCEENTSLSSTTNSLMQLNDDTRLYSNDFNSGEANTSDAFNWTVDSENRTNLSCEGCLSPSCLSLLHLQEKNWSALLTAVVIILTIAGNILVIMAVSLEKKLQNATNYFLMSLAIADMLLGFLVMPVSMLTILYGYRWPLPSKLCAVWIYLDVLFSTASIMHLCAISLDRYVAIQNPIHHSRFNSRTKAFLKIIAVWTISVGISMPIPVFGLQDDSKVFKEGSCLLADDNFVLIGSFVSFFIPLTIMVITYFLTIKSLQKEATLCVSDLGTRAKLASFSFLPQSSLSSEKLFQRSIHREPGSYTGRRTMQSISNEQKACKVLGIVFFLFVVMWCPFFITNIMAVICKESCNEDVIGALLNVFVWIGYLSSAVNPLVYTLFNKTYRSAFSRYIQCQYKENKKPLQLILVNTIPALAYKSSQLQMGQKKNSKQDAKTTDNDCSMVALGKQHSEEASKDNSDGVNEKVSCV
# Chain of sheep Cyclooxygenase-2 (Cox2), PTGS2 (gene 443460) (P79208 whole entry, looked up): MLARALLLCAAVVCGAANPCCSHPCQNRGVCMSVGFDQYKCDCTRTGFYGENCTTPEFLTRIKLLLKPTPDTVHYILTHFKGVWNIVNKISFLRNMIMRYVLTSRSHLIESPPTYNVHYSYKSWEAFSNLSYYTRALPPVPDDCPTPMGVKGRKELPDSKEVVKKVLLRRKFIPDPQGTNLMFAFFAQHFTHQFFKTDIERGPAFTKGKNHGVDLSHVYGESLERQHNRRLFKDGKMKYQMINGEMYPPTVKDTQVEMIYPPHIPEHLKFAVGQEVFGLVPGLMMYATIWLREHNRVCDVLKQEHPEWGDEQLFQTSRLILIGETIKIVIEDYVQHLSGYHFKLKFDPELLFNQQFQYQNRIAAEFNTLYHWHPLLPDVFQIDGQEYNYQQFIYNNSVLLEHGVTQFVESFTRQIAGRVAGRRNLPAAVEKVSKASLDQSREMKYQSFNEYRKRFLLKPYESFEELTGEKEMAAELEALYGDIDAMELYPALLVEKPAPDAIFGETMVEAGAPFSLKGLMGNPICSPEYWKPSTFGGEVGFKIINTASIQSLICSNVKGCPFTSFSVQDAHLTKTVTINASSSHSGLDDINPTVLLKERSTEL
# Chain of human Vascular Endothelial Growth Factor Receptor 2 (VEGFR2), KDR (gene 3791) (P35968 whole entry, looked up): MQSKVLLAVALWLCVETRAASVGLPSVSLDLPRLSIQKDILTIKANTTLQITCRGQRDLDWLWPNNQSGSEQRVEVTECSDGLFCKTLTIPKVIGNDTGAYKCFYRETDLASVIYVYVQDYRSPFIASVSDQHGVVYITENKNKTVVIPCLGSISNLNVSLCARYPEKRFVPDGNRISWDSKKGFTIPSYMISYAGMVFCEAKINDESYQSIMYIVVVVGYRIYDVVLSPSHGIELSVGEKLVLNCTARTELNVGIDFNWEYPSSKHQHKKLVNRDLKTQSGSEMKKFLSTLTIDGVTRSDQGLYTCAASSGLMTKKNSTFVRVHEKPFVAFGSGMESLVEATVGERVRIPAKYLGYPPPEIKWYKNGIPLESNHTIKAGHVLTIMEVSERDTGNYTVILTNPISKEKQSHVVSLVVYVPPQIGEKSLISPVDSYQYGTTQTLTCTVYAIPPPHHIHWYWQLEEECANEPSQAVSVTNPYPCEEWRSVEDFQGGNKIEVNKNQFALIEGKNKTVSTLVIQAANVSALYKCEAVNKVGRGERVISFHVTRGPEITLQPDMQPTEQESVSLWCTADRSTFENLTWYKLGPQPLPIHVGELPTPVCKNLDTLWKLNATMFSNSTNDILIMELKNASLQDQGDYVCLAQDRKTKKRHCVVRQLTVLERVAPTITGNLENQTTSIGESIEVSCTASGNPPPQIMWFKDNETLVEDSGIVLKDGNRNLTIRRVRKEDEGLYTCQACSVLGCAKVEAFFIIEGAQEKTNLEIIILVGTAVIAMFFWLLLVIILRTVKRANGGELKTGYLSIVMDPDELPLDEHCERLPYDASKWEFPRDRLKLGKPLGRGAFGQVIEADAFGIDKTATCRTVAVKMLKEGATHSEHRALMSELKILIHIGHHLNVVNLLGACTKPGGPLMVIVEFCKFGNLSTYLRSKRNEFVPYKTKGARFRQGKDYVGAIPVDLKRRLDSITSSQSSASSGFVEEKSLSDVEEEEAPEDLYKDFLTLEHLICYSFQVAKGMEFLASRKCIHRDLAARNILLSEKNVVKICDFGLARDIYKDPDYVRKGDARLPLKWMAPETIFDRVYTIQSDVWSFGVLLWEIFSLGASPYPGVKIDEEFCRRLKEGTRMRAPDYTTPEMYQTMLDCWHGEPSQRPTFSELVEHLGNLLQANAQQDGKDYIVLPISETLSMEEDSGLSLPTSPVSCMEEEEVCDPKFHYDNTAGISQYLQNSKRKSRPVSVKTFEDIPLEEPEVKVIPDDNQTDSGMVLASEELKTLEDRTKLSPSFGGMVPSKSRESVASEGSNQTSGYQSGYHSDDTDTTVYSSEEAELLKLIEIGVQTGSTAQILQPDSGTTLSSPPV
compound,measurement,setting,value
CN(C)c1ccccc1,outcome,[1],inactive
CC(O)CCO (stereo not given),outcome,[1],inactive
CCOC(=O)[C@]1(c2ccccc2)Oc2ccccc2[C@@H]1N,AC50,[2],17.2 µM (active)
same,outcome,[3],inactive
same,AC50,[4],10.2 µM (active)
same,AC50,[5],1.04 µM (active)
same,AC50,[6],2.44 µM (active)
same,AC50,[7],7.49 µM (active)
same,AC50,[8],3.91 µM (active)
same,AC50,[9],13.3 µM (active)
same,AC50,[10],0.659 µM (active)
CCCCCCCCOC(=O)c1ccc(C(=O)OCCCCCCCC)c(C(=O)OCCCCCCCC)c1,outcome,[2],inactive
CNC(=O)Oc1cccc2c1OC(C)(C)C2,outcome,[11],inactive
same,AC50,[2],0.464 µM (active)
O=[N+]([O-])C(Br)(CO)CO,AC50,[12],21.3 µM (active)
same,AC50,[2],35.2 µM (active)
same,AC50,[4],35.6 µM (active)
same,AC50,[13],16.5 µM (active)
same,outcome,[8],inactive
O=P(OCCCl)(OCCCl)OCCCl,outcome,[1],inactive
CCN(CC)N=O,outcome,[11],inactive
COP(=S)(OC)SCN1C(=O)c2ccccc2C1=O,outcome,[2],inactive
same,AC50,[3],3.44 µM (active)
same,outcome,[4],inactive
same,outcome,[8],inactive
CN(C)c1ccc(C(=O)c2ccc(N(C)C)cc2)cc1,AC50,[1],13 µM (active)
same,AC50,[14],7.24 µM (active)
same,AC50,[4],7.63 µM (active)
same,AC50,[6],18.6 µM (active)
same,AC50,[15],5.33 µM (active)
CC(C)(O)c1cnn2c(-c3ccc(F)c(-c4c(F)cccc4C#N)c3)cnc2n1,outcome,[12],inactive
same,outcome,[14],inactive
same,outcome,[4],inactive
same,outcome,[6],inactive
Clc1ccc(C(c2ccc(Cl)cc2)C(Cl)Cl)cc1,outcome,[11],inactive
CCCCCCCCn1sccc1=O,AC50,[12],26 µM (active)
same,outcome,[16],inactive
same,AC50,[10],26 µM (active)
Cc1ccc([N+](=O)[O-])cc1,outcome,[1],inactive
Clc1ccc(Cl)c(Cl)c1,outcome,[11],inactive
same,outcome,[6],inactive
ClC1=C(Cl)[C@]2(Cl)[C@H]3[C@H]([C@@H]4C=C[C@H]3C4)[C@@]1(Cl)C2(Cl)Cl,outcome,[11],inactive
same,outcome,[6],inactive
CN(C)[C@@H]1C(=O)C(C(N)=O)=C(O)[C@@]2(O)C(=O)C3=C(O)c4c(O)cccc4[C@@](C)(O)[C@H]3C[C@@H]12,AC50,[1],11.4 µM (active)
same,AC50,[17],2.73 µM (active)
same,outcome,[4],inactive
COc1cc(C=O)cc2c1[C@H](COC(N)=O)[C@]1(OC(C)=O)ON2C[C@H]2[C@@H]1N2C(C)=O,outcome,[11],inactive
c1ccc(NNc2ccccc2)cc1,outcome,[11],inactive
CC(C)(C)OOC(=O)c1ccccc1,outcome,[1],inactive
same,outcome,[4],inactive
